Screening results (PubChem BioAssay)
Only a selection was taken, and hits are over-represented in it overall.
VACV E9 pol inh: vaccinia E9 polymerase processive synthesis inhibitors, primary screen, biochemical, absorbance; Vaccinia virus DNA polymerase (E9) processive complex; in vitro processive DNA synthesis, absorbance read-out; stronger effect = lower value; normalized absorbance, % (concentration not given with the values); 46,000 tested, 0.94% active; in the data active means normalized absorbance mostly below about 85%, no sharp cut-off; inactive means mostly above about 86%
Numbers without * were called inactive.

SMILES	VACV E9 pol inh
CC(C)(C)C(=O)Nc1ccc(O)c(-c2nc3ccccc3s2)c1	99
NC(N)=Nc1nc(-c2ccccc2)c2ccccc2n1	51*
Clc1cccc(OCCN2CCN(c3ccccc3)CC2)c1	100
CCOC(=O)c1c(C)n(Cc2ccccc2)c2ccc(O)cc12	102
Cc1ccc(Nc2ccc(C)cc2)cc1	100
CCn1c(=O)cc(SCC(=O)NC2CCCc3ccccc32)c2ccccc21 (centres undefined)	103
O=C1/C(=C/c2ccccn2)CC(c2ccccc2)C/C1=C\c1ccccn1 (centres undefined)	103
Nc1ccccc1NC1=CC(=O)CC(c2c(F)cccc2Cl)C1 (centres undefined)	115
CCCCN(C)C(=O)Nc1cn(C)c(=O)c2ccccc12	103
COc1ccc2c(c1)c1c3n2CCN=C3N(C)CC1	58*
O=C(Nc1cccc(-c2csc(NC(=O)c3ccc(F)cc3)n2)c1)c1ccc(F)cc1	104
Cc1ccc2nc(Cl)c3cc(C(=O)N(CCN(C)C)Cc4ccco4)sc3c2c1	53*
CCOC(=O)c1cnc2ccc(F)cc2c1NCc1cccnc1	94
COc1ccc(-c2cc(=NCCc3ccccc3)c3cc(C)ccc3o2)cc1	41*
CNCC(O)Cn1c2ccccc2c2ccccc21 (centres undefined)	78*
Cc1cccc(NC(=O)Nc2cccc(C)c2)c1	105
CCC(Sc1nc2ncccc2c(=O)n1Cc1ccccc1)C(=O)NCc1ccc(C)cc1 (centres undefined)	101
O=c1cc(-c2ccc(O)cc2)oc2cc(O)cc(O)c12	85*
Cn1c2ccc(Br)cc2c2nnc(SCc3ccc4nonc4c3)nc21	100
CCn1c2ccccc2c2cc(C=Nc3ccc(Cl)cc3)ccc21	102
Cc1ccc2oc(-c3ccccc3)cc(=NCCN(C)C)c2c1	30*
O=C(Cc1cccs1)Nc1ccc2c(c1)OCCO2	104
O=c1cc(-c2ccccc2)oc2cc(Cl)ccc12	98
CCOC(=O)c1cccc2c1-c1ccccc1/C2=N/O	94
O=C(O)c1ccccc1-c1c2cc(Br)c(=O)cc-2oc2[c]([Hg])c(O)c(Br)cc12	18*
SMILES	VACV E9 pol inh
Cc1ccc(S(=O)(=O)NC(=O)N2CCCN(c3ccc(C(F)(F)F)cn3)CC2)cc1	92
Cc1cccc(C(=O)Nc2nnc(-c3ccccc3C)s2)c1	102
CCCOc1ccc(-c2cnc(=S)[nH]c2N)cc1	100
Cc1nc(N2CCCC2)[nH]c(=O)c1CCC(C)C	93
O=C1/C(=C/c2ccco2)CC/C1=C\c1ccco1	24*
O=C1c2ccc(O)c(O)c2C(=O)c2c(O)ccc(O)c21	78
S=c1sc2c(N3CCN(C/C=C/c4ccccc4)CC3)ncnc2n1-c1ccccc1	100
C1CCC(N=C(NC2C3CC4CC(C3)CC2C4)N2CCOCC2)CC1 (centres undefined)	101
Cc1cc(NCc2cccnc2)c2ccc(Cl)cc2n1	103
C=C(C)CSc1nnc(SCc2cccc3ccccc23)s1	92
COc1ccccc1C1C=CCC1 (centres undefined)	96
CCCc1nc2c(o1)OC(N)=C(C#N)C2c1cccc(O)c1 (centres undefined)	101
Cc1cccc2nc(CSCc3ccco3)cn12	80
CC(C)(C)N1C(=O)NC(=O)/C(=C\c2cn(Cc3ccccc3)c3ccccc23)C1=O	100
CC1CCCCN1C(=O)CSc1ccc2ccccc2c1 (centres undefined)	73*
Cc1cc(C)cc(NC(=O)COC(=O)c2ccc(F)cc2F)c1	90
CCc1ccccc1NC(=O)Cc1ccc(Br)cc1	97
COc1ccc2c(c1OC)CN1CCc3cc4c(cc3C1C2)OCO4 (centres undefined)	100
Nc1ccccc1C1C=NNC1=O (centres undefined)	95
O=C(/C=C/c1ccc(Br)o1)/C=C/c1ccc(Br)o1	49*
O=C(c1cccc(I)c1)N1CCN(c2ccccc2O)CC1	102
CC(c1ccco1)N(C(=O)/C=C/c1cccs1)c1ccccn1 (centres undefined)	100
O=S(=O)(c1cccc(C(F)(F)F)c1)N1CC=C(c2ccccc2)CC1	78
Nc1c(C(=O)c2ccccc2)sc2nccc(Nc3ccccc3)c12	98
Cc1ccc(-c2noc(CN(C3CCCCC3)S(=O)(=O)c3ccccc3)n2)cc1	64*
SMILES	VACV E9 pol inh
CNC(=O)C1CCCN(c2nn3c(=O)cc(C)nc3s2)C1 (centres undefined)	109
O=C(O)c1ccc(CS(=O)(=O)c2ccccc2)o1	19*
Cn1c(C(=O)NCCc2ccc(Cl)cc2)cc2c(=O)n(C)c3ccccc3c21	100
CCC(OCC(O)CN1CCCC1)c1ccccc1 (centres undefined)	91
O=C(O)c1ccccc1C(=O)N1CCN(C2c3ccccc3-c3ccccc32)CC1	74*
Brc1cccc(-c2nnc3sc(CN4CCc5ccccc5C4)cn23)c1	102
Cc1ccc(-c2csc(/C(C#N)=C/Nc3ccccc3)n2)cc1C	101
CCc1ccc(NC(=O)Cn2c(=O)n(C3CCCCC3)c(=O)c3cccnc32)cc1	106
CC(=O)N1[C@@H](c2ccc(F)cc2)SC[C@H]1C(=O)O	97
CCC1Nc2ccccc2NC1=O (centres undefined)	100
Cc1cc(C(=O)NN2CCOCC2)nc2c1c(C)nn2-c1ccccc1	105
COc1ccc(-c2cc(=O)c3cc(OC(=O)c4ccc(OC)c(OC)c4)ccc3o2)cc1	99
Oc1ccccc1-c1cc(-c2ccccc2)nn1Cc1ccc(Cl)cc1	100
Cc1ccc(-c2cn3ccccc3n2)cc1	99
N#CC(C#N)=C(Nc1ccc(Br)cc1)SCc1ccc(F)cc1	86
